From PubChem BioAssay (NCATS) come the findings set out here.

Common to all, as to test: qHTS profiling for inhibitors of Plasmodium falciparum proliferation (AID 504749); note: nearly all actives have a fitted effect of over 60% in size
Details in all cases: P. falciparum in erythrocytes, SYBR Green DNA, 72 h; series mostly up to 28.7 µM
(In general: Quantitative high-throughput screening tests each substance at several concentrations.)

One test deals with CP335. The method in brief: (§1)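 Fluorescence of SYBR Green-bound parasite DNA, read at 485/535 nm, served as the growth measure. Infected erythrocytes were cultured with compound 72 h; artemisinin (0.29 uM) and DMSO wells defined the normalization range.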
For another test, the system named is DFO2036. The method, boiled down: as §1
For another test, the system named is DIV14. The method, boiled down:
as §1

The subject of another test is DIV17. The method in brief:
as §1

In the next test the test system is ECU. The method, boiled down: as §1
In the next test the test system is FAB9. The method, boiled down:
as §1

The subject of another test is GB4. The method, boiled down:
as §1

The next test deals with HB3. The method, boiled down:
as §1

For another test, the system named is JCK. The method in brief:
as §1

Another test deals with N140. The method, boiled down: as §1
In the next test the test system is P93_24. The method, boiled down: as §1
A further test relates to P94_40. The method in brief: as §1
The test system of the next test is PAD. The method, boiled down:
as §1

The next test has as its system PC15. The method in brief:
as §1

The subject of the next test is PC26. The method, boiled down: as §1
For the next test, the system named is PC49. The method in brief: as §1
The test system of a further test is SC27B. The method, boiled down: as §1
The next test has as its system DIV30. The method in brief:
as §1

The subject of a further test is Dd2. The method, boiled down:
as §1

For the next test, the system named is ICS. The method, boiled down:
as §1

Inconclusive results are not listed. Activity calls are given as the source filed them. Calls come from the whole dose curve; as a rule, active = well fitted inhibition curve with a large enough effect; inconclusive = small, poorly fitted or top-dose-only effect; inactive = flat fitted curve, though single readings scatter.
Potency is the fitted concentration of half-maximal effect.

`CC(C)=CC1C(C(=O)OCc2cccc(Oc3ccccc3)c2)C1(C)C` (configuration not stated): the Potency entry in the test on CP335, in the test with DFO2036, in the test on DIV14, in the test on DIV17, with ECU and with FAB9 was “inactive” throughout. For the same compound, the Potency result in the test on GB4, in the test with HB3, with JCK, with N140, in the test on P93_24 and in the test on P94_40 was “inactive” each time. In addition, the Potency result with PAD, with PC15, with PC26, in the test with PC49 and with SC27B was “inactive” in each case.
With `CCOP(=S)(OCC)Oc1cc(C)nc(C(C)C)n1`, the Potency entry with CP335, in the test with DFO2036, in the test on DIV14, in the test on DIV17, in the test on DIV30 and in the test with Dd2 was “inactive” in each case. Moreover, the Potency entry in the test with ECU, with FAB9, in the test on GB4, with HB3, with ICS and with JCK was “inactive” throughout. Besides, the Potency result in the test with N140, in the test with P93_24, in the test on P94_40, in the test with PAD, with PC15 and in the test with PC26 was “inactive” in each case. The Potency entry with PC49 and in the test with SC27B was “inactive” throughout.
On to `NN=C(N)N`, for which the Potency result in the test with CP335, in the test with DFO2036, in the test with DIV14, in the test on DIV17, in the test on DIV30 and with Dd2 was “inactive” each time. The Potency entry with ECU, with FAB9, in the test on GB4, in the test on HB3, in the test with ICS and in the test on JCK was “inactive” in each case. The Potency entry in the test with N140, in the test on P93_24, in the test on P94_40, in the test with PAD, in the test on PC15 and in the test with PC26 was “inactive” in each case. The Potency result in the test on PC49 and in the test on SC27B was “inactive” throughout.
Take `O=P1(NCCCl)OCCCN1CCCl` (configuration not stated): the Potency entry in the test with CP335, in the test with DFO2036, in the test on DIV14, in the test with DIV17, in the test on DIV30 and with Dd2 was “inactive” in each case. The Potency entry with ECU, in the test with FAB9, with GB4, in the test with HB3, with ICS and in the test with N140 was “inactive” throughout. In addition, the Potency entry with P93_24, in the test on P94_40, in the test with PAD, in the test with PC15, with PC26 and in the test with PC49 was “inactive” each time. Further, the Potency entry in the test with SC27B was “inactive”.
For the compound `OCCOc1ccccc1`, the Potency entry with CP335, in the test with DFO2036, in the test on DIV14, in the test with DIV17, with DIV30 and in the test on Dd2 was “inactive” in each case. Also, the Potency result with ECU, with FAB9, in the test on GB4, in the test on HB3, in the test on ICS and in the test on JCK was “inactive” in each case. For the same compound, the Potency result in the test on N140, with P93_24, with P94_40, with PAD, in the test on PC15 and in the test on PC26 was “inactive” throughout. Moreover, the Potency result in the test on PC49 and in the test on SC27B was “inactive” each time.
As for `CCC(COC(=O)c1cc(OC)c(OC)c(OC)c1)(c1ccccc1)N(C)C` (configuration not stated), the Potency result with CP335, in the test on DFO2036, in the test with DIV14, with DIV17, in the test on DIV30 and with Dd2 was “inactive” throughout. Further, the Potency result with ECU, in the test on FAB9, in the test on HB3, with ICS, in the test with JCK and in the test with N140 was “inactive” in each case. The Potency entry in the test on P93_24, in the test on PAD, in the test with PC15, in the test on PC26, in the test with PC49 and with SC27B was “inactive” in each case.
`Nc1ccncc1`: the Potency result in the test on CP335, with DFO2036, in the test on DIV14, with DIV17, in the test with DIV30 and in the test with Dd2 was “inactive” in each case. Further, the Potency entry with ECU, in the test on FAB9, in the test with GB4, in the test with HB3, in the test with ICS and in the test with JCK was “inactive” throughout. Moreover, the Potency result in the test on N140, in the test on P93_24, in the test on P94_40, in the test with PAD, in the test with PC15 and with PC49 was “inactive” throughout. In addition, in the test with SC27B, the Potency entry is “inactive”.
Take `Oc1ccccc1-c1ccccc1`: the Potency entry in the test on CP335, with DFO2036, with DIV14, in the test with DIV17, with DIV30 and with Dd2 was “inactive” each time. Moreover, the Potency result in the test on ECU, in the test on FAB9, with GB4, in the test on HB3, in the test with ICS and in the test with JCK was “inactive” in each case. Further, the Potency entry in the test on N140, in the test on P93_24, in the test with P94_40, in the test on PAD, in the test with PC15 and in the test on PC26 was “inactive” each time. For the same compound, the Potency result in the test with PC49 and with SC27B was “inactive” throughout.
On to `O=c1[nH]c2ccccc2n1CCCN1CCC(n2c(=O)[nH]c3cc(Cl)ccc32)CC1`, for which the Potency in the test on CP335 was 10.7 µM (active); with DIV14, 5.36 µM (active); in the test with DIV17, 8.49 µM (active); in the test on DIV30, 7.57 µM (active); with ECU it was 7.94 µM (active); in the test on HB3 it was 10 µM (active). The Potency with ICS is 2.24 µM (active); in the test on N140, 6.31 µM (active); in the test on P93_24, 5.01 µM (active); in the test on P94_40, 11.2 µM (active); with PAD, 4.47 µM (active); with PC15, 7.94 µM (active). The Potency in the test with PC26 was 6.75 µM (active). Further, the Potency entry in the test on DFO2036, in the test with FAB9 and in the test with PC49 was “inactive” in each case.
For the compound `COc1ccccc1N1CCNCC1`, the Potency entry in the test on CP335, in the test on DFO2036, with DIV14, with DIV17, with DIV30 and in the test on Dd2 was “inactive” each time. For the same compound, the Potency entry in the test on ECU, in the test with FAB9, with GB4, in the test on HB3, in the test with ICS and in the test with JCK was “inactive” each time. For the same compound, the Potency result with N140, with P93_24, in the test on P94_40, with PAD, with PC15 and in the test on PC26 was “inactive” throughout. Also, the Potency result with PC49 and with SC27B was “inactive” throughout.
As to `CC[N+](CC)(CC)CC`, the Potency result with CP335, in the test on DFO2036, in the test with DIV14, with DIV17, in the test on DIV30 and with Dd2 was “inactive” each time. The Potency result in the test on ECU, in the test on FAB9, in the test on GB4, with HB3, in the test with ICS and in the test on JCK was “inactive” each time. Besides, the Potency entry with N140, in the test with P93_24, in the test with P94_40, in the test with PAD, with PC15 and in the test with PC49 was “inactive” in each case. The Potency result in the test with SC27B is “inactive”.
For `Cc1ncc(CNC(=O)N(CCCl)N=O)c(N)n1`, the Potency entry with CP335, in the test on DFO2036, in the test with DIV14, with DIV17, with DIV30 and with Dd2 was “inactive” throughout. The Potency entry with ECU, in the test on FAB9, in the test with GB4, in the test on HB3, with ICS and in the test with JCK was “inactive” in each case. Moreover, the Potency entry in the test on N140, in the test with P93_24, in the test on P94_40, with PAD, with PC15 and in the test with PC26 was “inactive” in each case. Also, the Potency entry in the test with PC49 and in the test on SC27B was “inactive” throughout.
Regarding `NCCc1cc(O)c(O)cc1O`, the Potency entry in the test on CP335, in the test on DFO2036, in the test with DIV14, in the test on DIV17, with DIV30 and with ECU was “inactive” each time. For the same compound, the Potency result in the test on FAB9, with GB4, with HB3, with ICS, in the test with JCK and in the test on N140 was “inactive” each time. The Potency entry in the test with P93_24, with P94_40, with PAD, in the test on PC15, in the test on PC26 and in the test on PC49 was “inactive” in each case. In addition, the Potency entry with SC27B was “inactive”.
